Compound activity deposited in PubChem BioAssay by National Center for Advancing Translational Sciences (NCATS).
Eya2 phos inh: qHTS Assay for Inhibitors of the Phosphatase Activity of Eya2. recombinant Eya2, OMFP fluorescence dephosphorylation (OMFP is methylfluorescein phosphate). Potency, µM (highest dose often 76.9 µM), inactives show top-dose activity, negative = inhibition, most hits filed as inhibitors. 330,000 compounds, 0.006% hits. AID 488837, 2010; further: potency means the concentration at half of the fitted maximal effect; on the % scale 0 is the no-effect control and ±100 the full control effect
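Eya2 (0.2 uM) preincubated 10 min at ambient with compound, then OMFP substrate added at 50 uM; 10 min reaction in 50 mM HEPES pH 7.5, 50 mM NaCl, 5 uM MgCl2, 0.05% BSA, 1 mM DTT. Fluorescence read at Ex 485/Em 525 nm.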
TrxR1 substrate: qHTS Assay for Substrates of Mammalian Selenoprotein Thioredoxin Reductase 1 (TrxR1): qHTS | Thioredoxin reductase 1, cytoplasmic (Rattus norvegicus), O89049 | purified TrxR1 substrate turnover, NADPH consumption readout | Potency, µM (highest dose often 114 µM), inactives show at the highest dose activity change, negative = substrate turnover | 390,000 compounds, 0.01% hits | AID 588456, 2011; further: potency means the concentration at half of the fitted maximal effect; on the % scale 0 is the no-effect control and ±100 the full control effect; nearly all actives have a fitted effect of over 50% in size
Target sequence (O89049 whole entry, looked up): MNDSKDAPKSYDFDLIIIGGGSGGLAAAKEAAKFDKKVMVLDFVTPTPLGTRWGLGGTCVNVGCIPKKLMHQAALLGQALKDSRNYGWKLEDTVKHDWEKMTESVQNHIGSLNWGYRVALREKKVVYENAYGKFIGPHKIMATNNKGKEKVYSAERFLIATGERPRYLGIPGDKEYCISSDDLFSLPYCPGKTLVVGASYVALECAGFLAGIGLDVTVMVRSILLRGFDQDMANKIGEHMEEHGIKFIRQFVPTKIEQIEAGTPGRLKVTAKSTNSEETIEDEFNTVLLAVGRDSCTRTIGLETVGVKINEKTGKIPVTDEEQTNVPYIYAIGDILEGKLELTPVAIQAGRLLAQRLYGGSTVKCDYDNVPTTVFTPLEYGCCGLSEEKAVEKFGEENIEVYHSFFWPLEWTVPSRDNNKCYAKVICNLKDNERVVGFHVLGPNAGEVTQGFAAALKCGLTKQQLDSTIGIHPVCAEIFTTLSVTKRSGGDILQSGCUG
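Rat TrxR1, dispensed at 90 nM, was prereduced with 400 uM NADPH (final) for 5 min at ~22 deg C, then incubated with compound 15 min before 400 uM selenite. A first-read NADPH fluorescence drop versus no-compound background flagged substrates.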
IDH1 R132H inh: qHTS for Inhibitors of mutant isocitrate dehydrogenase 1 (IDH1): qHTS; Isocitrate dehydrogenase [NADP] cytoplasmic (Homo sapiens), O75874; IDH1-R132H enzyme, NADPH consumption, diaphorase/resazurin fluorescence; Potency, µM (top dose mostly 76.6 µM), without a hit: at the highest dose activity change, negative = inhibition, hits mostly inhibitors; 390,000 compounds, 0.093% hits; AID 602179, 2012; further: potency means the concentration at half of the fitted maximal effect; on the % scale 0 is the no-effect control and ±100 the full control effect; nearly all actives have a fitted effect of over 65% in size
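IDH1-R132H (0.5 ug/mL dispensed) in pH 7.5 Tris buffer was preincubated 30 min with compound, then given a substrate mix of 0.016 mM NADPH and 2 mM alpha-KG for 80 min at room temperature; remaining NADPH was read by diaphorase/resazurin fluorescence.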
RGS4 inhibitor: Inhibitors of Regulator of G Protein Signaling (RGS) 4: qHTS; Regulator of G-protein signaling 4 (Homo sapiens), P49798; Potency, µM (titrated, usually from 114 µM), for inactives: at the top dose activity change, negative = inhibition, most hits filed as inhibitors; Transcreener GDP fluorescence polarization, RGS4-accelerated GTP hydrolysis; 390,000 compounds, 0.039% hits; further: potency means the concentration at half of the fitted maximal effect; on the % scale 0 is the no-effect control and ±100 the full control effect; nearly all actives have a fitted effect of over 75% in size
Target sequence (P49798 whole entry, looked up): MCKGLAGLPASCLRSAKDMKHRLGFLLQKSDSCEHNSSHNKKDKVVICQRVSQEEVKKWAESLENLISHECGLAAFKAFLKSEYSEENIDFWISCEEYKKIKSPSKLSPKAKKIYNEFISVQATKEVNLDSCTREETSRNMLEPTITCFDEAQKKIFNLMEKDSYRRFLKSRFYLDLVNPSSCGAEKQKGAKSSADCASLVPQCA
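MLSMR compounds (23 nl, pin-transferred) preincubated 10 min at room temperature with a 500nM (2x) first reagent, then RGS4 at 900nM (2x) plus Transcreener GDP mix added; fluorescence polarization (620/688 nm) read before and after 90 min at 30 °C.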
rTrxR1 inhibitor: qHTS Assay for Inhibitors of Mammalian Selenoprotein Thioredoxin Reductase 1 (TrxR1): qHTS; Potency, µM (series often up to 114 µM), inactives show at the top dose activity change, negative = inhibition, actives largely listed as inhibitors; AID 588453, 2011; Thioredoxin reductase 1, cytoplasmic (Rattus norvegicus), O89049; 390,000 compounds, 1% hits; recombinant rTrxR1, NADPH fluorescence consumption, selenite substrate; further: potency means the concentration at half of the fitted maximal effect; on the % scale 0 is the no-effect control and ±100 the full control effect; nearly all actives have a fitted effect of over 65% in size
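Rat TrxR1 (90 nM in the dispensed reagent) was pre-reduced with 400 uM NADPH for 5 min at room temperature, then incubated with compound for 15 min. After 400 uM selenite was added, NADPH fluorescence (Ex 340/Em 450 nm) was followed for 8 min.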
IDH1 autofl: qHTS for Inhibitors of mutant isocitrate dehydrogenase 1 (IDH1): Cherrypicks Autofluorescence Interference; shares compounds with IDH1 R132H inh; inhibition of signal, % at 51.2 µM; AID 623980, 2012; 750 tested, under 10 active; Resorufin detection reagent fluorescence interference, cell-free;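 further: 0% = wells with normal resorufin and full inhibition = wells lacking resorufin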
WT IDH1 inh: qHTS for Inhibitors of mutant isocitrate dehydrogenase 1 (IDH1): Cherrypicks in WT IDH1 | WT IDH1 enzyme, NADPH diaphorase/resazurin fluorescence | shares compounds with IDH1 R132H inh | Potency, µM (titrated, usually from 115 µM), without a hit: top-dose activity change, negative = inhibition, usual class: inhibitors | 750 compounds, 9% hits | AID 623995, 2012;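 further: potency means the concentration at half of the fitted maximal effect; 0% = full WT IDH1 enzyme control and full inhibition = no enzyme wells; nearly all actives have a fitted effect of over 55% in size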
mIDH1 confirm: qHTS for Inhibitors of mutant isocitrate dehydrogenase 1 (IDH1): Confirmation of Cherrypicks; shares compounds with IDH1 R132H inh; IDH1 R132H enzyme, NADPH diaphorase/resazurin fluorescence; Potency, µM (titrated, usually from 76.6 µM), inactives show at the highest dose activity change, negative = inhibition, most hits filed as inhibitors; 750 compounds, 83% hits; AID 624002, 2012; further: potency means the concentration at half of the fitted maximal effect; nearly all actives have a fitted effect of over 50% in size
Active calls of the source: *; [ ] = another dose, or the depositor's remark. Sampled rows, rich in hits. Any-hit rate of the full collection: about 1.1%. The call rests on the fitted dose curve; in most records, active means well fitted curve in the direction sought with a large enough effect; inconclusive means small, poorly fitted or top-dose-only effect, or another doubt; inactive means no such curve, though single readings can be large; an effect the other way counts as inactive or inconclusive.

What do the screens show for `O=C(NC1CCCCC1)C(c1ccccc1F)N(Cc1ccco1)C(=O)Cn1nnc2ccccc21` (stereo unspecified)?
Eya2 phos inh: -4%; TrxR1 substrate: -4%; IDH1 R132H inh: inconclusive; RGS4 inhibitor: 0%; rTrxR1 inhibitor: -10%; IDH1 autofl: 1; WT IDH1 inh: 9%; mIDH1 confirm: 11µM*

How did COc1cccc(OC)c1C(=O)Oc1ccc2c(c1)O/C(=C\c1ccncc1)C2=O do in these assays?
Eya2 phos inh: 1%; TrxR1 substrate: -13%; IDH1 R132H inh: inconclusive; RGS4 inhibitor: -25%; rTrxR1 inhibitor: -8%; IDH1 autofl: -3; WT IDH1 inh: 2%; mIDH1 confirm: 20µM*

What do the screens show for `COCc1nc2ccccc2n1Cc1cccc(C)c1`?
Eya2 phos inh: -25%; TrxR1 substrate: 7%; IDH1 R132H inh: 2%; RGS4 inhibitor: -12%; rTrxR1 inhibitor: 16%

Results for Cc1ccc(S(=O)(=O)N(C)C[C@@H]2Oc3c(NS(C)(=O)=O)cccc3C(=O)N([C@H](C)CO)C[C@@H]2C)cc1 ?
Eya2 phos inh: 1%; TrxR1 substrate: 3%; IDH1 R132H inh: -5%; RGS4 inhibitor: 2%; rTrxR1 inhibitor: -12%

Results for Cc1nn(-c2ccc(Cl)cc2)c(=O)c2ccccc12 ?
Eya2 phos inh: -11%; TrxR1 substrate: -3%; IDH1 R132H inh: 1%; RGS4 inhibitor: 2%[56.9 µM]; rTrxR1 inhibitor: 20%

What do the screens show for `C/C=C/C=C/C(=O)N1CC2(CC(c3cccc(NC(=O)/C=C/C)c3)=NO2)C[C@@H]1C(N)=O` (stereo partly specified)?
Eya2 phos inh: -2%; TrxR1 substrate: 5%; IDH1 R132H inh: -12%; RGS4 inhibitor: inconclusive; rTrxR1 inhibitor: inconclusive

What do the screens show for `O=C(CN1CCN(c2ccccc2)CC1)c1c[nH]c2ccccc12`?
Eya2 phos inh: 12%; TrxR1 substrate: 8%[57.1 µM]; IDH1 R132H inh: 2%; RGS4 inhibitor: 7%; rTrxR1 inhibitor: 22%[57.1 µM]

How did C=CCN1C(=O)C2C3CC(=O)C(c4ccccc43)C2C1=O (stereo unspecified) do in these assays?
Eya2 phos inh: 4%; TrxR1 substrate: 8%[57.1 µM]; IDH1 R132H inh: -15%; RGS4 inhibitor: -22%; rTrxR1 inhibitor: 11%[57.1 µM]

Results for Cc1nc([N+](=O)[O-])c(SCC(O)CCl)n1Cc1ccc(Cl)cc1 (stereo unspecified) ?
Eya2 phos inh: 12%; TrxR1 substrate: 3%[57.1 µM]; IDH1 R132H inh: -1%; RGS4 inhibitor: -16%; rTrxR1 inhibitor: 14%[57.1 µM]

Results for C=CCSC1=C(C#N)C(c2ccccc2OCC)C(C#N)C(=O)N1 (stereo unspecified) ?
Eya2 phos inh: 32%; TrxR1 substrate: 8%; IDH1 R132H inh: inconclusive; RGS4 inhibitor: -32%; rTrxR1 inhibitor: -4%; IDH1 autofl: 2; WT IDH1 inh: 56%; mIDH1 confirm: 45µM*

Results for COc1ccccc1NS(=O)(=O)c1cccc(C(=O)N/N=C/c2ccc3c(c2)OCCO3)c1 ?
Eya2 phos inh: 0%; TrxR1 substrate: 21%; IDH1 R132H inh: 2%; RGS4 inhibitor: -14%; rTrxR1 inhibitor: 18%

What do the screens show for `O=c1oc2ccccc2c(N2CCCC2)c1CN1CCCC1`?
Eya2 phos inh: -5%; TrxR1 substrate: -7%; IDH1 R132H inh: -3%; RGS4 inhibitor: -16%; rTrxR1 inhibitor: inconclusive

How did O=C1c2[nH]nc(-c3ccccc3O)c2C(c2ccc(F)cc2)N1Cc1ccco1 (stereo unspecified) do in these assays?
Eya2 phos inh: -35%; TrxR1 substrate: -4%[57.1 µM]; IDH1 R132H inh: inconclusive; RGS4 inhibitor: -33%; rTrxR1 inhibitor: -1%[57.1 µM]; IDH1 autofl: -7; WT IDH1 inh: 5%; mIDH1 confirm: 40µM*

What do the screens show for `Cn1c2ccccc2c(=O)c2c(=O)n(C3CCCCC3)c(-c3ccco3)nc21`?
Eya2 phos inh: -7%; TrxR1 substrate: -9%; IDH1 R132H inh: 26µM*; RGS4 inhibitor: 23%; rTrxR1 inhibitor: -6%; IDH1 autofl: -11; WT IDH1 inh: 24%; mIDH1 confirm: 22µM*

What do the screens show for `CSC1=NC(=O)/C(=C\c2cccc3ccccc23)S1`?
Eya2 phos inh: -19%; TrxR1 substrate: -11%; IDH1 R132H inh: 58µM*; RGS4 inhibitor: 23%; rTrxR1 inhibitor: 35%[57.1 µM]; IDH1 autofl: -5; WT IDH1 inh: 71µM*; mIDH1 confirm: 22µM*

How did CCOC(=O)c1ccc(N2C(=O)c3n[nH]c(-c4ccco4)c3C2c2ccc(O)c(OC)c2)cc1 (stereo unspecified) do in these assays?
TrxR1 substrate: -2%; IDH1 R132H inh: inconclusive; RGS4 inhibitor: -7%; rTrxR1 inhibitor: inconclusive; IDH1 autofl: 3; WT IDH1 inh: -7%; mIDH1 confirm: 20µM*

Results for CC1=CN2C(=N)/C(=C/c3ccco3)C(=O)N=C2S1 ?
Eya2 phos inh: 3%; TrxR1 substrate: -11%; IDH1 R132H inh: 0%; RGS4 inhibitor: -10%; rTrxR1 inhibitor: -11%

What do the screens show for `CCNC(=O)/C(C#N)=C/c1c(N(Cc2ccccc2)Cc2ccccc2)nc2ccccn2c1=O`?
Eya2 phos inh: -3%; TrxR1 substrate: 2%; IDH1 R132H inh: inconclusive; RGS4 inhibitor: 17%; rTrxR1 inhibitor: 14%; IDH1 autofl: -4; WT IDH1 inh: 1%; mIDH1 confirm: 20µM*
